Test results published in PubChem BioAssay AID743201 (The Scripps Research Institute Molecular Screening Center, 2013).
Hit rate of the full screen: of about 1,500 compounds, about 420 (28%) were called active. These entries were drawn from the full list. Unmarked numbers belong to inactive results. Cut-off read from the data, not from the text of the source: active = inhibition above about 9.5%; inactive = the rest.

Test: LD9 cell viability loss – luminescence, high throughput, cytotoxicity control for cell surface PrPc inhibitor project (AID 743201)
Settings: LD9 cells cytotoxicity, at 13.8 µM, hits give high values

Which inhibition does the source give for O=C(CC(O)(C(F)(F)F)C(F)(F)F)Nc1ccc(Cl)c(Cl)c1 here?
Its inhibition is 59.4% (active).

Which inhibition does the source give for Cc1[nH]n(-c2ccccc2)c(=O)c1/C=N/NC(=O)c1ccoc1C here?
Its inhibition is 21.3% (active).

With Cc1cc2cc(CNC(=O)c3ccc(S(=O)(=O)N4CCOCC4)cc3)ccc2[nH]1 as the compound, how does the inhibition read?
The inhibition was -3.01%.

With COc1cc(-n2c(=S)[nH]c3ccc(C)cc3c2=O)c(Cl)cc1Cl as the compound, how does the inhibition read?
The inhibition was -3.19%.

With O=C(Nc1ccc(N2CCN(C(=O)c3ccccc3)CC2)c(Cl)c1)c1cccnc1 as the compound, how does the inhibition read?
The inhibition was 10.4% (active).

With CCCCCCCCn1c2c(c(=N)c3c1CCC3)CCCC2 as the compound, how does the inhibition read?
Its inhibition is 27.8% (active).

For O=C(Nc1ccc(C2CC2(Cl)Cl)cc1)c1cccc([N+](=O)[O-])c1 (stereo not drawn), which inhibition is on record?
Its inhibition is 22.1% (active).

With CCCOc1ccc(C2C(C(=O)c3ccc(C)o3)=C(O)C(=O)N2CCCn2ccnc2)cc1 (stereo not drawn) as the compound, how does the inhibition read?
Its inhibition is -8.43%.

With COc1ccc(OC)c(NC(=O)c2cc(-c3cc(F)ccc3OCC3CCCO3)n[nH]2)c1 (stereo not drawn) as the compound, how does the inhibition read?
The inhibition was 6.36%.

Which inhibition does the source give for Cc1cc2ccccc2n1CCNC(=O)COc1ccc2ccccc2c1 here?
The inhibition was 3.16%.

Which inhibition does the source give for CC(=O)c1nc(N2C(=O)C3CC=C(C)CC3C2=O)sc1C (stereo not drawn) here?
Its inhibition is -5.65%.

For O=C(Nc1cccn(Cc2ccccc2Cl)c1=O)NC1CCCCC1, which inhibition is on record?
The inhibition was -0.08%.

Which inhibition does the source give for Cc1ccnc(NC(=O)C2CCN(S(=O)(=O)c3c(C)c(C)cc(C)c3C)CC2)c1 here?
The inhibition was -5.26%.

Which inhibition does the source give for CC(=O)c1sc2nc(SCC(=O)N3CCCCC3)[nH]c(=O)c2c1C here?
Its inhibition is -4.99%.

For CCc1c(C)nc2cc(-c3cccs3)[nH]n2c1=O, which inhibition is on record?
The inhibition was -5.48%.

Which inhibition does the source give for Fc1ccc2[nH]c3c(N4CCSCC4)ncnc3c2c1 here?
The inhibition was 49.1% (active).

Which inhibition does the source give for CCc1nc(SCC(=O)NNC(=O)c2ccc(C)cc2)c2ccccc2n1 here?
The inhibition was -9.92%.

With O=C(COC(=O)c1ccccc1SCC(=O)NC1CCCCC1)NC1CCCCC1 as the compound, how does the inhibition read?
Its inhibition is -4.15%.

With C=CCNC(=O)CSc1nc2scc(-c3ccco3)c2c(=O)n1CC=C as the compound, how does the inhibition read?
The inhibition was -1.71%.

With COc1cccc2sc3cc(NCC[C@@H]4CCCN4C)ccc3c(=O)c12 as the compound, how does the inhibition read?
The inhibition was 3.87%.

With CCOC(=O)c1c(-c2ccccc2)oc2cc(Br)c(O)cc12 as the compound, how does the inhibition read?
Its inhibition is -6.88%.

Which inhibition does the source give for NC(=O)C1CCN(Cc2nc3c(Br)cc(Br)cc3c(=O)[nH]2)CC1 here?
Its inhibition is -0.26%.

For Cc1ccc(NC(=O)c2sc3nc(N)c(C#N)cc3c2N)cc1, which inhibition is on record?
Its inhibition is 14.7% (active).

Which inhibition does the source give for COc1ccc(S(=O)(=O)N2CCOCC2)cc1NC(=O)CSc1ncnc2ccccc12 here?
The inhibition was -10%.

Which inhibition does the source give for O=C(/C=C/c1ccc([N+](=O)[O-])o1)NNC(=O)c1ccc(F)cc1 here?
Its inhibition is 81% (active).

For CC(=O)N1c2ccc(S(=O)(=O)N3CCCC(C(=O)Nc4cccc(F)c4)C3)cc2CC1C (stereo not drawn), which inhibition is on record?
Its inhibition is 10.8% (active).

With CC1(C)Cc2ccccc2-c2[nH]c(=S)[nH]c(=O)c21 as the compound, how does the inhibition read?
Its inhibition is 0.24%.

With O=C(NC(Nc1nc2ccc([N+](=O)[O-])cc2s1)(C(F)(F)F)C(F)(F)F)c1ccccc1 as the compound, how does the inhibition read?
Its inhibition is 60.2% (active).

With O=C(Oc1ccccc1)Oc1ccc2c(c1)oc(=O)c1ccccc12 as the compound, how does the inhibition read?
Its inhibition is -2.43%.

Which inhibition does the source give for COc1ccc(C(=O)Nc2nc(-c3ccc(S(=O)(=O)N4CCOCC4)cc3)cs2)cc1 here?
The inhibition was 24.7% (active).

Which inhibition does the source give for N#C/C=C1\Sc2ccccc2C(=O)N1CC(=O)N1CCN(S(=O)(=O)c2ccccc2)CC1 here?
The inhibition was -0.34%.

Which inhibition does the source give for Cc1nc(/N=C(\N)NC(=O)NC2CCCCC2)nc2ccccc12 here?
Its inhibition is 13.3% (active).

Which inhibition does the source give for CO[C@H]([C@H](C)/C=C/N(C)C=O)[C@@H](C)C(=O)CC[C@H](C)[C@H](O)[C@H](C)[C@H]1OC(=O)/C=C/C(C)=C/[C@H](O)[C@H](OC)C[C@@H]2C=CC[C@@H](C[C@H](OC)[C@@]3(CO3)[C@@H](OC)C[C@@H](OC)[C@@H]1C)O2 here?
Its inhibition is 22.6% (active).

Which inhibition does the source give for CCOC(=O)c1c(C)[nH]c(=S)c(C#N)c1-c1ccccc1 here?
Its inhibition is -0.71%.

Which inhibition does the source give for Cc1cccc(NC(=O)c2nc(S(=O)(=O)Cc3ccccc3)ncc2Cl)c1 here?
The inhibition was 88.2% (active).

With CCCCNc1c(-c2cccc(Sc3ccc(OC)cc3)c2)nc2ccccn12 as the compound, how does the inhibition read?
The inhibition was 17.3% (active).

For COC(=O)CSc1nc(C2CC2)nc2ccccc12, which inhibition is on record?
The inhibition was 2.09%.

For FC(F)(F)c1cccc(NC(=S)OC2CCC23CCC(c2ccccc2)CC3)c1 (stereo not drawn), which inhibition is on record?
Its inhibition is 6.03%.

Which inhibition does the source give for CC(=O)N1CCCc2cc(S(=O)(=O)N3CCCC(C(=O)NCc4ccc(Cl)cc4)C3)ccc21 (stereo not drawn) here?
Its inhibition is 4.27%.

Which inhibition does the source give for Cc1sc2ncnc(SCC(=O)Nc3ccc(CN4CCCC4)cc3)c2c1C here?
Its inhibition is 4.39%.

For Cc1ccc(CSc2ccc(S(=O)(=O)N3CCCCC3)cn2)cc1, which inhibition is on record?
The inhibition was -3.1%.

With CN1/C(=C\C(=O)c2oc3ccccc3c2N)C(C)(C)c2ccccc21 as the compound, how does the inhibition read?
Its inhibition is 7.55%.

With Cc1ccc(CNC(=O)Nc2nnc([C@H]3C[C@H](O)[C@@H](CO)O3)s2)cc1 as the compound, how does the inhibition read?
Its inhibition is -1.07%.

For Cc1ccc(Oc2cnn(-c3ccccc3)c(=O)c2Br)cc1, which inhibition is on record?
Its inhibition is -5.84%.

For Cc1ccsc1C(=O)OCC(=O)Nc1cccc(F)c1, which inhibition is on record?
The inhibition was -2.87%.

With N#Cc1c(-c2cccs2)nc(SCC(=O)c2ccc(Br)cc2)[nH]c1=O as the compound, how does the inhibition read?
Its inhibition is -2.36%.

Which inhibition does the source give for CCCCC(=O)NC(c1ccc(OC)c(OC)c1)c1ccc2cccnc2c1O (stereo not drawn) here?
Its inhibition is 34.6% (active).

For COc1ccc(NC(=O)COC(=O)CNC(=O)C2CCCCC2)cc1, which inhibition is on record?
The inhibition was -1.65%.

Which inhibition does the source give for CN(C)CCNC(=O)c1ccc(Cl)c2cc3ccccc3nc12 here?
The inhibition was 62.4% (active).

Which inhibition does the source give for N#Cc1ccc(OCC(=O)Nc2nc(-c3ccccn3)cs2)cc1 here?
Its inhibition is 6.29%.

For CCC(C)(O)C(=O)OC1C(=O)OC2CC3C(C)=CC(=O)C(O)C3(C)C3C4(O)OCC23C1C(C)C4O (stereo not drawn), which inhibition is on record?
Its inhibition is 31.5% (active).

Which inhibition does the source give for COC(=O)Cc1[nH]n(-c2nc3ccccc3s2)c(=O)c1C(C)=Nc1ccc(OC)cc1 here?
Its inhibition is -5.36%.

For O=C(Cc1ccccc1)Nc1cccc(NC(=O)c2ccccc2)c1, which inhibition is on record?
The inhibition was -4%.

Which inhibition does the source give for CCCc1nc(SCC(=O)Nc2ccc(S(=O)(=O)N(C)C)cc2)c2ccccc2n1 here?
The inhibition was 11.4% (active).

With CC(=O)N1CCCc2cc(S(=O)(=O)N3CCCC(C(=O)N4CCN(c5cccc(Cl)c5)CC4)C3)ccc21 (stereo not drawn) as the compound, how does the inhibition read?
Its inhibition is 24.1% (active).

Which inhibition does the source give for Cn1c(=S)sc2ccc3ccccc3c21 here?
The inhibition was -9.96%.

With O=c1[nH]cccc1-c1nc2ccccc2n1Cc1ccc(Cl)cc1 as the compound, how does the inhibition read?
The inhibition was 18% (active).

For Cc1cccc(CS(=O)(=O)c2ncc(Cl)c(C(=O)Nc3ccc(F)cc3)n2)c1, which inhibition is on record?
Its inhibition is 97.1% (active).

For CCCCCCCCCCCCn1ccc(=N)cc1, which inhibition is on record?
The inhibition was 33.6% (active).

Which inhibition does the source give for O=C(c1ccc(F)cc1)c1cn(Cc2ccc(F)cc2)c2cc3c(cc2c1=O)OCCO3 here?
Its inhibition is 0.17%.

Which inhibition does the source give for CC(=O)Nc1cccc(OCC(=O)/C=C2\N(C)c3ccccc3C2(C)C)c1 here?
The inhibition was 13.8% (active).

For COc1ccc2c(Cl)c(-c3nnco3)sc2c1, which inhibition is on record?
The inhibition was 0.91%.

Which inhibition does the source give for O=C1CCCC2=C1C(c1cccs1)n1nc(SCc3ccccc3)nc1N2 (stereo not drawn) here?
Its inhibition is -3.22%.
